Where “and” joins values, the source holds several entries; their conditions need not be identical. Equal entries are not always repeated. A structure can be active in one record and inactive in another. Calls of active or inactive are those of the source.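 Rule for the calls, unless noted: active = thallium flux through the channel raised or lowered by more than 3 SD from vehicle-only wells, actives on both sides; inactive = the rest.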
How the values were obtained:
[1] = stimulators of nuclear beta-catenin in C2C12, primary screen, imaging, WNT3A-conditioned medium, mouse C2C12, NPC library (AID 1117326; in the data active = nuclear beta-catenin stimulation mostly above about 4.2%, no sharp cut-off; inactive = mostly below about 10%); conditions: stronger effect = higher value
[2] = stimulators of insulin release from INS-1E, primary screen, cell-based, 5 mM glucose, NPC library (AID 1117329;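 active = compound raises insulin release from rat beta cells at 5 mM glucose, no numeric limit stated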); conditions: rat INS-1E insulin secretion, at 10 µM, stronger effect = higher value
[3] = growth inhibition of GSK3B-pretreated HCT116 cells – cell-based, CellTiter-Glo, 0.2 to 20 µM (AID 1117336;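 active = compounds lowering colon cancer cell viability after pretreatment blocking the GSK3B kinase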); conditions: HCT116 viability after GSK3B inhibitor, at 20 µM, stronger effect = higher value
[4] = inhibition of endothelial tube formation, primary screen, imaging, VEGF stimulated, CD31 staining, tube area, NPC library (AID 1117340;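 active = compound that reduces growth-factor-driven endothelial tube area in a mixed cell culture, no cutoff stated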); conditions: VEGF-stimulated ADSC/ECFC co-culture, at 10 µM, stronger effect = higher value
[5] = glucagon-like peptide 1 release enhancers, primary assay, NCI-H716 cell line, NPC library (AID 1117341;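 active = compound raises GLP1 secretion from the human gut endocrine cells, with no numeric limit stated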); conditions: NCI-H716 cells, at 10 µM, stronger effect = higher value
[6] = HCT116 colon cancer cell growth inhibition, primary screen, CellTiter-Glo luminescence, NPC library (AID 1117342;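 active = compounds that lower survival of HCT116 colon cancer cells in the luminescence readout, no numeric limit stated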); conditions: at 20 µM (top of the series)
[7] = CellTiter-Glo luminescent readout of SW480 viability loss, NPC library primary (AID 1117343;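 active = compounds that lower viability of the colon cancer cells in the luminescence readout, with no numeric limit stated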); conditions: CellTiter-Glo luminescence; at 20 µM (top of the series)
[8] = decreased DLD-1 cellular survival, CellTiter-Glo luminescent readout, NPC compound collection, primary HTS (AID 1117346;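 active = compounds that lower survival of DLD-1 colon cancer cells in the luminescence readout, no cutoff given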); conditions: DLD-1 viability, CellTiter-Glo luminescence; at 20 µM (top of the series)
[9] = target: 6-phosphogluconate dehydrogenase, decarboxylating (Homo sapiens) (UniProt P52209); assay: 6PGD enzyme inhibitors, primary screen, biochemical, human, recombinant enzyme, NADPH absorbance (AID 1159550;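 active = at least 20% inhibition of 6-phosphogluconate dehydrogenase activity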); conditions: recombinant 6PGD, NADPH absorbance 341 nm; at 10 µM; stronger effect = higher value
Sequence of 6-phosphogluconate dehydrogenase, decarboxylating (Homo sapiens) (P52209 whole entry, looked up): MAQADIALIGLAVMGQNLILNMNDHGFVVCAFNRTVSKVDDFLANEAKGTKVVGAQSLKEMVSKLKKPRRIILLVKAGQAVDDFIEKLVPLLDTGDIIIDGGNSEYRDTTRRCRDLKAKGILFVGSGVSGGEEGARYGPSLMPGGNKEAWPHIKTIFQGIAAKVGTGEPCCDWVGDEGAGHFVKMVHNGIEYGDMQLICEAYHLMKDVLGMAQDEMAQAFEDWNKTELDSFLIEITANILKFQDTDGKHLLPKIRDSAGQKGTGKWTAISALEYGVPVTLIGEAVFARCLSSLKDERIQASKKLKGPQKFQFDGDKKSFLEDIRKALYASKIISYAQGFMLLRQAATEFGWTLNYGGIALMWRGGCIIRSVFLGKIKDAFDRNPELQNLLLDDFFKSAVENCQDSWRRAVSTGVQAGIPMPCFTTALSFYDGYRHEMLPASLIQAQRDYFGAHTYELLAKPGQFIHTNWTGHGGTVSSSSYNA

[10] = modulation of C. elegans fzo-1 (AID 1259413; call rule not given here;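 note: fzo-1 mutant C. elegans worms in liquid wells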); conditions: C. elegans fzo-1 modulator screen, mean read-out; stronger effect = higher value
[11] = differential killing of epithelial or mesenchymal cells, primary screen, imaging, PC-3E GFP, TEM4-18 mCherry, co-culture (AID 1345086;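 active = compounds killing one labelled cell type while sparing the other, by normalised counts and ratio limits, not self-fluorescent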;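 for all read-outs here: cells exposed to compound for 72 h before imaging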;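 for red/green cell ratio (normalised): normalised mesenchymal count divided by normalised epithelial count so high means epithelial killing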); conditions: imaging cell counts, at 1 µM; for red/green cell ratio (normalised): actives lie on both sides, counts scaled to control wells, 1 = unselective
[12] = sensitizers of A549 cells to miR-34 induction, primary screen, imaging, A549 dox-inducible miR-34, nuclei and caspase counts (AID 1347080;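 active = compounds whose cell count with miR-34 switched on is under 0.7 times the count with it off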); conditions: A549 miR-34 inducible, Hoechst nuclei count, 48 h
[13] = survival rescue of mitochondrial mutant cells in low glucose, primary screen, MELAS cybrids, Rieske KO mouse fibroblasts, CellTiter-Glo (AID 1508586;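 active = mean z-score across replicates of 1.96 or higher in either the MELAS or the Rieske mutant cell line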;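 note: z relative to plate mean and SD of compound and empty wells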)
[14] = target: NAD(+) hydrolase SARM1 (Homo sapiens) (UniProt Q6SZW1); assay: SARM1 TIR NADase inhibitors, cell lysate, NAD-Glo luminescence (AID 1508614;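 active = compound whose remaining NAD level is above about 45 nM, limit read from the data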;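 note: higher remaining NAD means stronger inhibition of SARM1 NADase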); conditions: SAM-TIR HEK293T lysate NADase, at 1 µM, stronger effect = higher value
Sequence of NAD(+) hydrolase SARM1 (Homo sapiens) (Q6SZW1 whole entry, looked up, the tested form may be a part): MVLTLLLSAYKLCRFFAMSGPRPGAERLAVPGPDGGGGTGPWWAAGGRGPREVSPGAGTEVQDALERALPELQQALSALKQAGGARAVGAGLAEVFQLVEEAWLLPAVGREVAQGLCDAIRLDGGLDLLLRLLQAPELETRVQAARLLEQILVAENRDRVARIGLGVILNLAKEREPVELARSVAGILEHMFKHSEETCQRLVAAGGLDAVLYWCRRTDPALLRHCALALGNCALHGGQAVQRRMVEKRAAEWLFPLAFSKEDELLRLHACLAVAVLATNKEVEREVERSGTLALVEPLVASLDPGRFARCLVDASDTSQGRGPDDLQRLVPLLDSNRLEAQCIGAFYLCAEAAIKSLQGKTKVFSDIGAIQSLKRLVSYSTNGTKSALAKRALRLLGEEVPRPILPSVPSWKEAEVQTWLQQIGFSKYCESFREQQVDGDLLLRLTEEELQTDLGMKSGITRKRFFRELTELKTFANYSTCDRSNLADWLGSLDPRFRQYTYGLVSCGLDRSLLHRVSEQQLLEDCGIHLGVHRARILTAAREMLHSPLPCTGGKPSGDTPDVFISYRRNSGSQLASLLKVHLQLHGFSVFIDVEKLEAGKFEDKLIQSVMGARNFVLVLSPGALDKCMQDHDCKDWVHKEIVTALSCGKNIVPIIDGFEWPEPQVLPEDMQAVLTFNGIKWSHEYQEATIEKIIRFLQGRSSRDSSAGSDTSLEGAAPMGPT

[15] = target: Mitogen-activated protein kinase 7 (Homo sapiens) (UniProt Q13164); assay: ERK5 transactivation activators in reporter cells, primary screen, cell-based, HTS (AID 1508626;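 active = luciferase signal above three times the same-plate solvent-only control wells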;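 note: luciferase driven by Gal4-ERK5 fusion binding five Gal4 sites before minimal TATA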); conditions: HeLa Gal4-ERK5 transactivation, 18 h, at 5 µM, stronger effect = higher value
Sequence of Mitogen-activated protein kinase 7 (Homo sapiens) (Q13164 whole entry, looked up, the tested form may be a part): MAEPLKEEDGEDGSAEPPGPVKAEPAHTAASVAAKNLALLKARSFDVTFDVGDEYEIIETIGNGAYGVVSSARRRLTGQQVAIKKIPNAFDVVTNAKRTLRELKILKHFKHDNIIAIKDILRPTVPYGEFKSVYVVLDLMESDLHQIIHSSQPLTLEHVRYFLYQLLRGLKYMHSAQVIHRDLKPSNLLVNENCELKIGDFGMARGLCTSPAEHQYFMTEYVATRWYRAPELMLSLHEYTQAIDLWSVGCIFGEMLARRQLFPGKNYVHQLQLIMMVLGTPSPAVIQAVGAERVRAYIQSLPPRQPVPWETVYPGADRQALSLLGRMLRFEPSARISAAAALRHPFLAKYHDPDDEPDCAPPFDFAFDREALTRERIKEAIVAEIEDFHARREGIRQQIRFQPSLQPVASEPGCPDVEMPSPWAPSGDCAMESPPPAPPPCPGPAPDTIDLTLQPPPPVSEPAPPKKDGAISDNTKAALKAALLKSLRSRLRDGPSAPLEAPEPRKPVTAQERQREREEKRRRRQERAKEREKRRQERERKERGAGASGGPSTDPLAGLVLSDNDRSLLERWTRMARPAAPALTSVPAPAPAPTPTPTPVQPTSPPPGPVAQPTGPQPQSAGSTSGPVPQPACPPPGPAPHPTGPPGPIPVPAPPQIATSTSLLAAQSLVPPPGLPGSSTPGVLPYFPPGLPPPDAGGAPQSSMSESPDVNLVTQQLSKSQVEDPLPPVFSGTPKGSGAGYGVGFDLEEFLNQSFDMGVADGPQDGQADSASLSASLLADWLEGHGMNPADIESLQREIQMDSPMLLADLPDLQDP

[16] = test system: F380Y; assay: modulators of BK channel variants, profiling panel, selectivity assay, cell-based, U2OS BacMam, thallium flux, beta subunits (AID 1259406); conditions: at 30 µM;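 note: initial slope of Thallos dye fluorescence rise after thallium is added; log ratio against the mean of 0.3% DMSO vehicle wells on the same plate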
[17] = test system: F380Y/beta1; assay: as above; conditions: at 30 µM
[18] = test system: F380Y/beta2Delta; assay: as above; conditions: at 30 µM
[19] = ICB984 medulloblastoma cell growth inhibition, synergistic combos for chromothripsis tumors, cisplatin or BGB combos (AID 1671451; call rule not given here;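 note: cells exposed for 96 hours before readout; 0% = vehicle DMSO and 100% = killing by high DMSO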); conditions: ICB984 medulloblastoma cells, drug combinations, stronger effect = higher value
[20] = measured here: epithelial PC-3E GFP cell survival
[21] = measured here: mesenchymal TEM4-18 mCherry cell survival
[22] = stronger effect = lower value, cell number ratio, induced over uninduced
[23] = measured here: relative caspase fold change +Dox/-Dox
[24] = measured here: total cells with miR-34 induction, stronger effect = lower value
[25] = measured here: total cells without miR-34 induction
[26] = MELAS cybrid survival, CellTiter-Glo 48 h, stronger effect = higher value
[27] = Rieske KO mouse fibroblast survival, CellTiter-Glo 72 h

With `N[C@@H](C(=O)N[C@@H]1C(=O)N2C(C(=O)O)=C(Cl)CS[C@H]12)c1ccccc1` the nuclear beta-catenin stimulation ([1]; at 10 µM) was 0.3% (inactive), the nuclear beta-catenin stimulation ([1]; stimulation, at 2 µM) was 1.1% and the insulin secretion stimulation [2] was 1.9% (inactive). The viability decrease [3] was 12.5% (inactive), the tube area decrease [4] was -21% (inactive) and the GLP1 secretion stimulation [5] was -1.7% (inactive). For the same compound, the inhibition of viability [6] was -1.63% (inactive), the viability decrease (inhibition) [7] was 26.8% (inactive) and the viability decrease (inhibition) [8] was -20.5% (inactive). The inhibition [9] was -9.98% (inactive), the mean signal [10] was 277 (inactive) and the red/green cell ratio (normalised) [11] was 1.23 (inactive). The normalised cell number [11, 20] was 0.9, the normalised cell number [11, 21] was 1.1 and the fold change [12, 22] was 0.883 (inactive) and 0.884 (inactive). For the same compound, the fold change [12, 23] was 1.88 and 4.52, the cell count [12, 24] was 8220 and 11700 and the cell count [12, 25] was 9320 and 13200. For the same compound, the z-score [13, 26] was 0.0553 (inactive), the z-score [13, 27] was -0.142 and the remaining NAD [14] was 10 nM (inactive). The luciferase signal [15] was 32 AU (inactive), the log fold change Tl+ flux [16] was -0.0277 (inactive) and the log fold change Tl+ flux [17] was -0.0714 (inactive). The log fold change Tl+ flux [18] was -0.0661 (inactive).
In the case of `CCn1cc(C(=O)O)c(=O)c2cc(F)c(N3CCN(C)CC3)cc21`, the nuclear beta-catenin stimulation ([1]; at 10 µM) is reported as 3.6% (inactive), the nuclear beta-catenin stimulation ([1]; stimulation, at 2 µM) is reported as 1.2% and the insulin secretion stimulation [2] is reported as -0.5% (inactive). For the same compound, the viability decrease [3] was -12.5% (inactive), the tube area decrease [4] was 25.6% (inactive) and the GLP1 secretion stimulation [5] was 3.5% (inactive). For the same compound, the inhibition of viability [6] was -14.7% (inactive), the viability decrease (inhibition) [7] was -27.3% (inactive) and the viability decrease (inhibition) [8] was -10.3% (inactive). For the same compound, the inhibition [9] was 5% (inactive), the mean signal [10] was 261 (inactive) and the red/green cell ratio (normalised) [11] was 1.22 (inactive). For the same compound, the normalised cell number [11, 20] was 1.13, the normalised cell number [11, 21] was 1.38 and the remaining NAD [14] was 10 nM (inactive). For the same compound, the luciferase signal [15] was 56 AU (inactive), the inhibition ([19]; BGB IC20 combo, at 0.005 µM) was -18.1% and 6.69% and the inhibition ([19]; BGB IC40 combo, at 0.005 µM) was -42.4% and -0.345%. For the same compound, the inhibition ([19]; BGB IC40 combo, at 0.05 µM) was -41% and 23.4%, the inhibition ([19]; at 0.5 µM) was -41.8% (inactive) and -20.7% (inactive) and the inhibition ([19]; cisplatin combo, at 0.05 µM) was -41% and 21.2%. For the same compound, the inhibition ([19]; cisplatin combo, at 0.5 µM) was -53.3% and -24%, the inhibition ([19]; cisplatin combo, at 5 µM) was -34.1% and -14.2% and the inhibition ([19]; measured here: 5 uM single agent, at 5 µM) was -3.29% and -1.89%. For the same compound, the log fold change Tl+ flux [16] was -0.0273 (inactive), the log fold change Tl+ flux [17] was -0.000461 (inactive) and the log fold change Tl+ flux [18] was -0.0112 (inactive).
With `Cc1onc(-c2c(Cl)cccc2Cl)c1C(=O)N[C@@H]1C(=O)N2[C@@H]1SC(C)(C)[C@@H]2C(=O)O` the nuclear beta-catenin stimulation ([1]; at 10 µM) was 1.5% (inactive), the nuclear beta-catenin stimulation ([1]; stimulation, at 2 µM) was 1.3% and the insulin secretion stimulation [2] was 1.5% (inactive). The viability decrease [3] was -15.4% (inactive), the tube area decrease [4] was 1.6% (inactive) and the GLP1 secretion stimulation [5] was 0% (inactive). The inhibition of viability [6] was -4.23% (inactive), the viability decrease (inhibition) [7] was 18.3% (inactive) and the viability decrease (inhibition) [8] was -11.8% (inactive). The inhibition [9] was -8.13% (inactive), the mean signal [10] was 230 (inactive) and the red/green cell ratio (normalised) [11] was 1.32 (inactive). The normalised cell number [11, 20] was 1.26, the normalised cell number [11, 21] was 1.67 and the fold change [12, 22] was 0.978 (inactive) and 0.899 (inactive) and 0.89 (inactive). For the same compound, the fold change [12, 23] was 0.333 and 1.39 and 0.886, the cell count [12, 24] was 10400 and 7750 and 11800 and the cell count [12, 25] was 10700 and 8620 and 13200. The z-score [13, 26] was 0.18 (inactive), the z-score [13, 27] was 0.0231 and the remaining NAD [14] was 10 nM (inactive). For the same compound, the luciferase signal [15] was 36 AU (inactive), the log fold change Tl+ flux [16] was 0.01 (inactive) and the log fold change Tl+ flux [17] was -0.0941 (inactive). For the same compound, the log fold change Tl+ flux [18] was -0.00879 (inactive).
For `Nc1ncn([C@@H]2O[C@H](CO)[C@@H](O)[C@H]2O)c(=O)n1`, the nuclear beta-catenin stimulation ([1]; at 10 µM) was 21.7% (inactive), the nuclear beta-catenin stimulation ([1]; stimulation, at 2 µM) was 1.8% and the insulin secretion stimulation [2] was 0.5% (inactive). The viability decrease [3] was 83.3% (active), the tube area decrease [4] was 66.1% (active) and the GLP1 secretion stimulation [5] was -0.3% (inactive). For the same compound, the inhibition of viability [6] was 94.3% (active), the viability decrease (inhibition) [7] was 113% (active) and the viability decrease (inhibition) [8] was 91% (active). The inhibition [9] was 4.17% (inactive), the mean signal [10] was 231 (inactive) and the red/green cell ratio (normalised) [11] was 0.99 (inactive). The normalised cell number [11, 20] was 0.83, the normalised cell number [11, 21] was 0.82 and the fold change [12, 22] was 0.885 (inactive) and 0.737 (inactive) and 0.556 (active). The fold change [12, 23] was 3.44 and 3.26 and 2.98, the cell count [12, 24] was 1630 and 1960 and 3690 and the cell count [12, 25] was 1840 and 2660 and 6640. For the same compound, the remaining NAD [14] was 10 nM (inactive), the luciferase signal [15] was 60 AU (inactive) and the log fold change Tl+ flux [16] was -0.0337 (inactive). For the same compound, the log fold change Tl+ flux [17] was -0.0139 (inactive) and the log fold change Tl+ flux [18] was 0.0239 (inactive).
In the case of `CCc1nc(N)nc(N)c1-c1ccc(Cl)cc1`, the nuclear beta-catenin stimulation ([1]; at 10 µM) is reported as 72.4% (active), the nuclear beta-catenin stimulation ([1]; stimulation, at 2 µM) is reported as 69.7% and the insulin secretion stimulation [2] is reported as 1.3% (inactive). The viability decrease [3] was 18.7% (inactive), the tube area decrease [4] was 16.8% (inactive) and the GLP1 secretion stimulation [5] was -0.3% (inactive). For the same compound, the inhibition of viability [6] was 56.7% (active), the viability decrease (inhibition) [7] was 95.5% (active) and the viability decrease (inhibition) [8] was 35% (inactive). The inhibition [9] was 5.34% (inactive), the mean signal [10] was 234 (inactive) and the red/green cell ratio (normalised) [11] was 0.84 (inactive). The normalised cell number [11, 20] was 0.9, the normalised cell number [11, 21] was 0.75 and the z-score [13, 26] was -0.337 (inactive) and 1.11 (inactive). For the same compound, the z-score [13, 27] was 0.731 and -0.178, the remaining NAD [14] was 10 nM (inactive) and the luciferase signal [15] was 104 AU (inactive). The log fold change Tl+ flux [16] was 0.0572 (inactive), the log fold change Tl+ flux [17] was -0.116 (inactive) and the log fold change Tl+ flux [18] was 0.0521 (inactive).

Reference: PubChem BioAssay
